Rows were chosen to be rich in hits. Some 10% of all compounds tested hit in one or more screens of this group.
GLS inh = blocks human kidney-isoform glutaminase activity; Potency, µM (titrated, usually from 45.5 µM), for inactives: top-dose activity change, negative = inhibition, hits mostly inhibitors; hit rate 0.21% among 410,000; GLS enzymatic activity, qHTS titration; O94925; also: % is scaled to controls: 0 for no effect and ±100 for the full control effect
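hKGA in 45 mM KH2PO4 (pH 8.2), 0.02% Tween-20 with compound, then 1mM L-Glutamine (stock as added) plus glutamate oxidase/HRP/Amplex red coupling mix. Fluorescence read initially and after 30 min at RT; signal change reflects glutamate formation.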
G9a block = G9a (human) methyltransferase inhibition; Q96KQ7; G9a H3K9 monomethylation, AlphaScreen, 2 h; Potency, µM (series often up to 102 µM), inactives show at the highest dose activity, negative = inhibition, most hits filed as inhibitors; hit rate 8.8% among 350,000; also: % is scaled to controls: 0 for no effect and ±100 for the full control effect; nearly all actives have a fitted effect of over 75% in size
Target sequence (Q96KQ7 913-1193 limits assumed): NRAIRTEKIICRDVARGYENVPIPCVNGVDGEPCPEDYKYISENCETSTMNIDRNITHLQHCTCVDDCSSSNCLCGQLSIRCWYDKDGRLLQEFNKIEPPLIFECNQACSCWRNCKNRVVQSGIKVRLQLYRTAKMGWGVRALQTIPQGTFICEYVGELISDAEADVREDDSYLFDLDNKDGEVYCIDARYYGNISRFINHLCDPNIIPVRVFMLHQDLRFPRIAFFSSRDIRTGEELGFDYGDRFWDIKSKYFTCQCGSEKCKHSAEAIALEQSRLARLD
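G9a (20 nM) preincubated 15 min RT with compounds, then 500 nM biotinylated H3K9 peptide and 20 uM SAM added; 2 h RT reaction. Monomethyl-H3K9 product detected by AlphaScreen with anti-H3K9me1 antibody, streptavidin donor and anti-rabbit IgG acceptor beads.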
L3MBTL1 block = blocks human L3MBTL1; Q9Y468; AlphaScreen L3MBTL1–H3K9me1 peptide binding; Potency, µM (top dose mostly 57.1 µM), for inactives: top-dose activity, negative = inhibition, hits mostly inhibitors; hit rate 0.66% among 230,000; also: % is scaled to controls: 0 for no effect and ±100 for the full control effect; nearly all actives have a fitted effect of over 60% in size
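Read-out is AlphaScreen signal from streptavidin donor and nickel chelate acceptor beads (10 ug/mL final each) bridging L3MBTL1 (50 nM) and biotinylated K9-monomethylated H3(1-15) peptide (75 nM), after 30 min compound exposure at room temperature.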
BAZ2B block = inhibitors of human BAZ2B bromodomain | AID 504333 | Potency, µM (doses to about 114 µM), inactives show top-dose activity change, negative = inhibition, most hits filed as inhibitors | hit rate 4.4% among 360,000 | Q9UIF8 | AlphaScreen BAZ2B-H3K14Ac peptide displacement; also: % is scaled to controls: 0 for no effect and ±100 for the full control effect; nearly all actives have a fitted effect of over 60% in size
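In this displacement format the biotinylated H3(5-23) peptide acetylated at Lys14 serves as ligand at 50 nM, with BAZ2B at 50 nM in PBS pH 7.4 containing 0.01% Tween-20. Donor and acceptor beads are 10 ug/mL final.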
JMJD2A Tudor inh = JMJD2A Tudor domain (human) inhibition; O75164; AID 504339; AlphaScreen JMJD2A-Tudor / H3K4me3 peptide binding; hit rate 4.4% among 390,000; Potency, µM (series often up to 114 µM), for the others: top-dose activity change, negative = inhibition, usual class: inhibitors; also: % is scaled to controls: 0 for no effect and ±100 for the full control effect; nearly all actives have a fitted effect of over 50% in size
HP1b chromo inh = blocks HP1-beta chromodomain binding to methylated histone tails | P83916 | AlphaScreen HP1-beta / biotin-H3K9me3 peptide binding | Potency, µM (titrated, usually from 114 µM), for the others: at the top dose activity change, negative = inhibition, hits mostly inhibitors | hit rate 0.56% among 390,000 | AID 540317; also: nearly all actives have a fitted effect of over 70% in size
Target sequence (P83916 whole entry, looked up): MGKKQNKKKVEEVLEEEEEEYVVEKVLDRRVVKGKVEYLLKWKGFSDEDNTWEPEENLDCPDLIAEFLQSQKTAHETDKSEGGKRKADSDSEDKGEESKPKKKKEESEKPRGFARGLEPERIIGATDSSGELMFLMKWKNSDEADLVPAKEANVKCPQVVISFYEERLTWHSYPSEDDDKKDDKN
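AlphaScreen: HP1-beta (50 nM) preformed 30 min with biotin-H3(1-18)K9me3 peptide (50 nM) in PBS pH 7.4, 0.01% Tween-20. Compound added for 30 min at RT, then streptavidin donor/nickel chelate acceptor beads (10 ug/mL) for 30 min.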
The depositor's hits bear a star; [ ] = dose if it differs, or a comment. Calls follow the shape of the dose curve; as a rule, active = well fitted curve in the direction sought with a large enough effect; inconclusive = small, poorly fitted or top-dose-only effect, or another doubt; inactive = no such curve, though single readings can be large; an effect the other way counts as inactive or inconclusive. Potency is read from the fitted curve at half-maximal effect.

Results for COc1ccc(CC(=O)Nc2cc(-c3nc4cccnc4s3)ccc2C)cc1 ?
GLS inh: -2%; G9a block: inconclusive; BAZ2B block: inconclusive; JMJD2A Tudor inh: inconclusive; HP1b chromo inh: 24%

What do the screens show for `O=C(NC1CCCCC1)c1sc(=S)n2c1[nH]c(=O)c1ccccc12`?
GLS inh: -10%; L3MBTL1 block: -3%; BAZ2B block: inconclusive; JMJD2A Tudor inh: 56µM*; HP1b chromo inh: inconclusive

Results for CCc1ccccc1NC(=O)CN(C)Cc1nc(N)nc(Nc2ccccc2C)n1 ?
GLS inh: -14%; G9a block: -32%; L3MBTL1 block: -19%; BAZ2B block: -38%; JMJD2A Tudor inh: inconclusive; HP1b chromo inh: 10%

Results for O=C(CSc1ccc([N+](=O)[O-])cn1)Nc1nccs1 ?
GLS inh: -6%; G9a block: 3%; BAZ2B block: -6%; JMJD2A Tudor inh: 1%; HP1b chromo inh: 40%

What do the screens show for `O=c1oc2c(CN3CCOCC3)c(O)c(Cl)cc2c2c1CCCC2`?
GLS inh: 30%; G9a block: 79µM*; L3MBTL1 block: 33%; BAZ2B block: 11%; JMJD2A Tudor inh: -2%; HP1b chromo inh: 16%

How did CCC(C)NC(=O)C(=O)Nc1c2c(nn1-c1ccccc1)CS(=O)(=O)C2 (stereo not given) do in these assays?
GLS inh: -10%; G9a block: inconclusive; BAZ2B block: inconclusive; JMJD2A Tudor inh: 45µM*; HP1b chromo inh: -14%

Results for C=CCOc1ccc(/C=C\c2nc(O)c([N+](=O)[O-])c(=O)[nH]2)cc1OC ?
GLS inh: -19%; G9a block: 79µM*; L3MBTL1 block: -2%; BAZ2B block: -31%; JMJD2A Tudor inh: -29%; HP1b chromo inh: 14%

How did CCC(=O)NC(c1ccco1)c1cc(Cl)c2c(c1O)NCCC2 (stereo not given) do in these assays?
JMJD2A Tudor inh: 56µM*

What do the screens show for `COc1cccc(NCc2cc(=O)oc3cc(C)c(C(C)C)cc23)c1`?
GLS inh: 8%; G9a block: -5%[2.33 µM]; BAZ2B block: -29%; JMJD2A Tudor inh: -32%; HP1b chromo inh: 2%

How did O=C(CSc1nnc(-c2ccco2)o1)c1ccccc1 do in these assays?
GLS inh: 8%; G9a block: 45%[59 µM]; L3MBTL1 block: inconclusive; BAZ2B block: 12%; JMJD2A Tudor inh: -24%; HP1b chromo inh: -9%

How did CC(=O)c1sc(NCc2ccc(C)cc2)nc1C do in these assays?
GLS inh: -2%; G9a block: 56µM*; BAZ2B block: -22%; JMJD2A Tudor inh: -24%; HP1b chromo inh: 24%

What do the screens show for `Cc1ccc([N+](=O)[O-])cc1N=Nc1c(C)[nH]n(C(N)=S)c1=O`?
GLS inh: 4%; G9a block: -20%; BAZ2B block: -2%; JMJD2A Tudor inh: -5%; HP1b chromo inh: 43%

How did COc1ccccc1Nc1ccc(C(=O)NCc2cccs2)cn1 do in these assays?
GLS inh: -1%; G9a block: -6%; L3MBTL1 block: 7%; BAZ2B block: -4%; JMJD2A Tudor inh: -17%; HP1b chromo inh: 37%

What do the screens show for `O=c1/c(=C\c2cccnc2)sc2nc3ccccc3n12`?
GLS inh: -9%; G9a block: -3%[12.7 µM]; BAZ2B block: 3%; JMJD2A Tudor inh: -4%; HP1b chromo inh: 26%

Results for CCn1c2ccccc2c2cc(NC(=O)CSc3nnc(-c4ccc(OC)c(OC)c4)n3N)ccc21 ?
G9a block: 0%[12.7 µM]; L3MBTL1 block: -1%; BAZ2B block: -24%; JMJD2A Tudor inh: 22%; HP1b chromo inh: 13%

What do the screens show for `O=c1[nH]c(=O)n([C@@H]2C[C@H](O)[C@H](CO)O2)cc1C(F)(F)F`?
G9a block: 19%[21.5 µM]
